Values without a mark were called inactive. Where a call stands in place of a potency, no number is given. For part of these data: Potency and affinity values are given separately. Active and inactive are the calls of the source. Unless noted, the rule behind the calls is not given here.
What was measured:
[1] = antimalarial activity against Dd2 strain (AID 2302;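 active = growth inhibition above 50% at the single 2 µM test dose, taken to imply half-maximal potency below 2 µM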); settings: P. falciparum Dd2 in RBCs, LDH growth readout, 72 h; at 2 µM; hits give high values
[2] = human hepatoma cell viability loss – ATP luminescence, cytotoxicity control for P. falciparum antimalarial project, primary screen (AID 2303;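 active = inhibition above 50%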); settings: HepG2 viability, 24-48 h, at 10 µM, hits give high values
[3] = target: L-lactate dehydrogenase (Plasmodium falciparum (isolate CDC / Honduras)) (UniProt Q27743); experiment: PfLDH activity inhibition – cell lysate, 3D7 strain, counter-screen for P. falciparum growth inhibition project (AID 2304); settings: P. falciparum 3D7 crude extract, LDH APAD/NBT absorbance; at 2 µM; hits give high values
Sequence of L-lactate dehydrogenase (Plasmodium falciparum (isolate CDC / Honduras)) (Q27743 whole entry, looked up): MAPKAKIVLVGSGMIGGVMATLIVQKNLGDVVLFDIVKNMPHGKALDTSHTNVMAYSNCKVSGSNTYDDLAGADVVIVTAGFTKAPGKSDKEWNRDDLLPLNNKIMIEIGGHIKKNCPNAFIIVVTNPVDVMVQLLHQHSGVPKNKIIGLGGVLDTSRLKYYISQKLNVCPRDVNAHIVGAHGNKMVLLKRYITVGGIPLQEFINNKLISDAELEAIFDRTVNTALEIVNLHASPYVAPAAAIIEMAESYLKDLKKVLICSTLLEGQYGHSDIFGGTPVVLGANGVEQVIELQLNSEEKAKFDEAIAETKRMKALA

[4] = inhibition of 3D7 malaria parasite growth – strain 3D7 (AID 2306); settings: P. falciparum 3D7 erythrocytic growth, LDH absorbance, 72 h; at 2 µM; hits give high values
[5] = target: Calcium-dependent protein kinase 1 (Plasmodium falciparum (isolate 3D7)) (UniProt P62344); experiment: PfCDPK1 kinase inhibitors, biochemical, TCAMS library (AID 1159585; cut-off not given, nearly all actives have IC50 up to about 0.98 µM;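 note: inhibitors leave more ATP so luminescence rises with inhibition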); settings: recombinant PfCDPK1, Kinase-Glo ATP depletion luminescence
Sequence of Calcium-dependent protein kinase 1 (Plasmodium falciparum (isolate 3D7)) (P62344 whole entry, looked up): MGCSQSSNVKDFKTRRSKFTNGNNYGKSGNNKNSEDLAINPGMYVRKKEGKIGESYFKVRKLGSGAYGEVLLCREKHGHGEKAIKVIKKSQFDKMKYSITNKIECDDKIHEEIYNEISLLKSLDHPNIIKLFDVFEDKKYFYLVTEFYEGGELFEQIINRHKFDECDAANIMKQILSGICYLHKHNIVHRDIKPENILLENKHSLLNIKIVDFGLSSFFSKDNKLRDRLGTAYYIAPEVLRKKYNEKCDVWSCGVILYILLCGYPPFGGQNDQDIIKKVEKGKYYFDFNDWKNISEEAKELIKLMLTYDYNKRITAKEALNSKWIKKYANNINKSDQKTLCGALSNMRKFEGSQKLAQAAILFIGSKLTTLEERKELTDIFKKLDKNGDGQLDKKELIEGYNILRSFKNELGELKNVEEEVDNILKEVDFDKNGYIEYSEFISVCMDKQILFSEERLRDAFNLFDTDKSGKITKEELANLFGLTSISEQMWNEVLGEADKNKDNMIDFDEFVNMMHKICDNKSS

[6] = target: Plasmodium falciparum protein kinase 6 (PK6, PF3D7_1337100) (UniProt Q8IDW1); experiment: PfPK6 kinase inhibitors, biochemical, TCAMS library (AID 1159586); settings: recombinant PfPK6, Kinase-Glo ATP depletion luminescence
Sequence of Plasmodium falciparum protein kinase 6 (PK6, PF3D7_1337100) (Q8IDW1 1-305): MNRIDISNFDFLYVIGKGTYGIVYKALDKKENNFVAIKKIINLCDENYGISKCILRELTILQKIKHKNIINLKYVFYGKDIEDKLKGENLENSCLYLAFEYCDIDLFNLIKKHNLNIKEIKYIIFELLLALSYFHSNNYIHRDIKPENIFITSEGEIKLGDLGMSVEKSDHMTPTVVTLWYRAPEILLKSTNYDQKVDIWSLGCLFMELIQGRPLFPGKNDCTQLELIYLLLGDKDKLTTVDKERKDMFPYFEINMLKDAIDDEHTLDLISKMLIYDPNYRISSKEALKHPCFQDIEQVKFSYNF

[7] = target: Protein kinase 7 (PK7), Plasmodium falciparum 3D7 (PF3D7_0213400) (UniProt Q7YTF7); experiment: inhibition of Plasmodium PK7 catalytic activity – biochemical, TCAMS antimalarial set, Kinase-Glo luminescence (AID 1159587); settings: recombinant PfPK7, Kinase-Glo ATP depletion luminescence
Sequence of Protein kinase 7 (PK7), Plasmodium falciparum 3D7 (PF3D7_0213400) (Q7YTF7 1-343): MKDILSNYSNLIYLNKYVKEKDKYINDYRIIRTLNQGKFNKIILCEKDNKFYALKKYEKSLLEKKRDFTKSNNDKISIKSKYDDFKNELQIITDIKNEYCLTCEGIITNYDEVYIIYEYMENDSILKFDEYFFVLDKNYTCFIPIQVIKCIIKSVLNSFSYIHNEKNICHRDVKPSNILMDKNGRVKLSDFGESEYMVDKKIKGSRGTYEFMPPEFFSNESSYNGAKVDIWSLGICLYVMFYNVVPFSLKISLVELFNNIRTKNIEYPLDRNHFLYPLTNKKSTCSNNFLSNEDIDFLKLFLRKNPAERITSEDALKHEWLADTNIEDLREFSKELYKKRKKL

[8] = target: Calcium-dependent protein kinase 4 (Plasmodium falciparum (isolate 3D7)) (UniProt Q8IBS5); experiment: PfCDPK4 kinase inhibitors, biochemical, TCAMS library (AID 1159588; cut-off not given, nearly all actives have IC50 up to about 0.91 µM); settings: recombinant PfCDPK4, Kinase-Glo ATP depletion luminescence
Sequence of Calcium-dependent protein kinase 4 (Plasmodium falciparum (isolate 3D7)) (Q8IBS5 whole entry, looked up): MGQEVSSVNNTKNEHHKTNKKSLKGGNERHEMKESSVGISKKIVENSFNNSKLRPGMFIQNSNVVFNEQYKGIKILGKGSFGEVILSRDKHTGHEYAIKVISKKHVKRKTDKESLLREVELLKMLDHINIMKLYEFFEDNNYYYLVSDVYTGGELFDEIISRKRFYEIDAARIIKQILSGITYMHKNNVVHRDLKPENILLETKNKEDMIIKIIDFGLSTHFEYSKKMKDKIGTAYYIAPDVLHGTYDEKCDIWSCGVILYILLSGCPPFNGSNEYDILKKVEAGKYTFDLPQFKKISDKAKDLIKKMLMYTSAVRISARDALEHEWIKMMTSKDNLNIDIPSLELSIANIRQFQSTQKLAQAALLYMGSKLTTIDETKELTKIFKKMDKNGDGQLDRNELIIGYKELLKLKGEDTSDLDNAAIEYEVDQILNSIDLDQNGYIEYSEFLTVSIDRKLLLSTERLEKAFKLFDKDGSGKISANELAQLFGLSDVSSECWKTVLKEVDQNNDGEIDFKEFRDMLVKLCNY

| SMILES | growth inhibition [1] | inhibition [2] | inhibition [3] [%] | growth inhibition [4] | outcome [5] | outcome [6] | outcome [7] | outcome [8] |
| --- | --- | --- | --- | --- | --- | --- | --- | --- |
| CN1CCCC(CN2CCN(Cc3ccc(-c4ccc(-c5nc6ccc(F)cc6[nH]5)cc4)cc3)CC2)C1 (stereo not drawn) | 98% (active) | 90% (active) | -1 | 100% (active) | inactive | inactive | inactive | inactive |
| CCOc1ccc(C(=O)Nc2cc(Cl)ccc2O)cc1Cl | 84% (active) | 11% | 0 | 83% (active) | inactive | inactive | inactive | inactive |
| COc1ccc(CNCc2ccc(-c3ccc(-c4nc5ccccc5[nH]4)cc3)cc2)cc1 | 89% (active) | 63% (active) | -4 | 103% (active) | inactive | inactive | inactive | inactive |
| COc1ccc(C(=O)NC(c2ccc(Cl)cc2Cl)c2cc(Cl)c3cccnc3c2O)cc1 (stereo not drawn) | 48% | 46% | 2 | 84% (active) | inactive | inactive | inactive | inactive |
| O=S(=O)(c1ccccc1)C1CC1 | 65% (active) | -3% | 7 | 89% (active) | inactive | inactive | inactive | inactive |
| N#Cc1ccc(NC2(C(=O)N3CCN(c4cccc(Cl)c4)CC3)CC2)c2ccccc12 | 66% (active) | -5% | 0 | 94% (active) | inactive | inactive | inactive | inactive |
| CCn1c(Sc2ccc([N+](=O)[O-])c(C#N)c2)nnc1-c1ccc(Cl)cc1 | 7% | 2% | -2 | 93% (active) | inactive | inactive | inactive | inactive |
| CN(C)CCCc1cc2c(cc1Cl)CCN2C(=O)Nc1ccc(-c2ccncc2)c2ccccc12 | -2% | 4% | -2 | 94% (active) | inactive | inactive | inactive | inactive |
| Cc1noc(C)c1-c1cccc(CNCc2cccc(-c3ccc(-c4nc5c(C)cccc5[nH]4)cc3)c2)c1 | 69% (active) | 24% | 6 | 103% (active) | inactive | inactive | inactive | inactive |
| CCCCNc1nc(NCCCC)c2c(C)c(Cc3ccccc3)c(NCCCC)nc2n1 | 84% (active) | 69% (active) | -10 | 95% (active) | inactive | inactive | inactive | inactive |
| Cc1cc2nc(-c3cccc(C(=O)NC4CCN(Cc5ccccc5)CC4)c3)[nH]c2cc1C | 13% | 32% | 2 | 101% (active) | inactive | inactive | inactive | inactive |
| COc1ccc(NC(=O)CCNc2cc(C)nc(NCCc3ccc(F)cc3)n2)cc1 | 3% | 27% | 1 | 98% (active) | inactive | inactive | inactive | inactive |
| Cc1ccc(S(C)(=O)=O)cc1/C=C/C(=O)O | 1% | -7% | 4 | 96% (active) | inactive | inactive | inactive | inactive |
| O=C(c1ccc(O)c(-c2cc(Cl)cc(Cl)c2)c1)N(CCO)CCO | 62% (active) | 1% | -9 | 94% (active) | inactive | inactive | inactive | inactive |
| Cc1cc(C)c2nc(N3CCC(C(=O)NCCCN4CCC(N5CCCCC5)CC4)CC3)sc2c1 | 34% | 99% (active) | -5 | 99% (active) | inactive | inactive | inactive | inactive |
| N=c1sc2ccccc2n1CC(O)c1ccc(Cl)c(Cl)c1 (stereo not drawn) | 74% (active) | 4% | -2 | 99% (active) | inactive | inactive | inactive | inactive |
| Cc1nc(N)nc(N)c1CCCOc1ccc(Br)cc1 | 5% | 30% | 1 | 97% (active) | inactive | inactive | inactive | inactive |
| COc1ccc(C(=O)CCC(=O)N(Cc2ccc(-c3ccc(CNCCc4ccc(S(C)(=O)=O)cc4)cn3)cc2)C2CCN(Cc3ccccc3)CC2)cc1F | 72% (active) | 20% | 2 | 99% (active) | inactive | inactive | inactive | inactive |
| COc1ccc2nccc([C@@H](O)CN3CCC(NCCOc4c(C)cccc4F)CC3)c2c1 | 95% (active) | 4% | -5 | 100% (active) | inactive | inactive | inactive | inactive |
| N#Cc1ccccc1C1CCN(C2CCC(Nc3cc(-c4cccnc4)ccn3)CC2)CC1 (stereo not drawn) | 78% (active) | 38% | 5 | 100% (active) | inactive | inactive | inactive | inactive |
| CCOc1cc(C)ccc1N1CCN(CCCCNC(=O)c2ccc(NC(=O)c3ccc(Cl)cc3)cc2)CC1 | 46% | 19% | -5 | 100% (active) | inactive | inactive | inactive | inactive |
